The list is not random: actives were taken first. Their share in the collection is about 6.6%.
GRIN3A LBD mod: NR3A (human) ligand-binding domain modulation. 340,000 compounds, 2.5% hits. Tm shift relative to glycine control, % at 25 µM. AID 1259313. NR3A LBD differential scanning fluorimetry, Tm shift; 0% = protein alone, 100% = glycine-bound protein;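 active means melting temperature shift of at least 10% of the positive control shift, at one fixed dose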
CSC inhib: cancer stem cell inhibition; inhibition, % at 7.5 µM; cancer stem cell-like cells viability, luminescence; AID 2717; 300,000 compounds, 1.1% hits; in the data active means inhibition above about 75%; tested in HMLE shEcad cells
MPTP block: blocks calcium-induced mitochondrial swelling | inhibition, % at 10 µM | isolated mouse mitochondria, Ca2+ swelling absorbance, 30 min | 360,000 compounds, 1.4% hits;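 active means inhibition of 50% or more, scaled per plate between neutral and stimulator controls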
Beta apoptosis: blocks beta cell apoptosis. 300,000 compounds, 0.8% hits. protection from apoptosis, % (concentration not given with the values). INS-1E cytokine-induced death, ATP luminescence, 48 h; percent of positive-control rescue, neutral wells zero;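 active means Every replicate reaches about 75%, or at least half do and their mean reaches it too, limit read from the data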;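 further: higher means more ATP so stronger rescue from cytokine killing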
Mdm2-MdmX inh: human Mdm2/MdmX binding inhibition; O15151+Q00987; SaOS-2 split-luciferase Mdm2/MdmX complementation, luminescence; inhibition, % at 8 µM; 330,000 compounds, 3% hits; AID 485346;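 active means inhibition of at least 50% at 8 µM in the primary screen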
Target sequence (O15151 whole entry, looked up): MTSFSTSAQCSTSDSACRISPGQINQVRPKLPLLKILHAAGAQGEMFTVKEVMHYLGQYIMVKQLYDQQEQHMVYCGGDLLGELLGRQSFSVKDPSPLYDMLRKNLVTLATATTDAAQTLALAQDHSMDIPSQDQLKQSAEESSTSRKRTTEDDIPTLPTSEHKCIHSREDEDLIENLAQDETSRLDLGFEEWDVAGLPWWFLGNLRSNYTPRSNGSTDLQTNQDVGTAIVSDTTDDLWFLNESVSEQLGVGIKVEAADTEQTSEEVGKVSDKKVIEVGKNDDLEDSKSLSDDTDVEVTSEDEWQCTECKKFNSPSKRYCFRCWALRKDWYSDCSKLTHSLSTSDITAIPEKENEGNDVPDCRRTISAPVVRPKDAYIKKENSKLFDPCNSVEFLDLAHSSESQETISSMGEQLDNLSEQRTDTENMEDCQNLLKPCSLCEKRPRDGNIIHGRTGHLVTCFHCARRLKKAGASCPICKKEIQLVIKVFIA
Target sequence (Q00987 whole entry, looked up): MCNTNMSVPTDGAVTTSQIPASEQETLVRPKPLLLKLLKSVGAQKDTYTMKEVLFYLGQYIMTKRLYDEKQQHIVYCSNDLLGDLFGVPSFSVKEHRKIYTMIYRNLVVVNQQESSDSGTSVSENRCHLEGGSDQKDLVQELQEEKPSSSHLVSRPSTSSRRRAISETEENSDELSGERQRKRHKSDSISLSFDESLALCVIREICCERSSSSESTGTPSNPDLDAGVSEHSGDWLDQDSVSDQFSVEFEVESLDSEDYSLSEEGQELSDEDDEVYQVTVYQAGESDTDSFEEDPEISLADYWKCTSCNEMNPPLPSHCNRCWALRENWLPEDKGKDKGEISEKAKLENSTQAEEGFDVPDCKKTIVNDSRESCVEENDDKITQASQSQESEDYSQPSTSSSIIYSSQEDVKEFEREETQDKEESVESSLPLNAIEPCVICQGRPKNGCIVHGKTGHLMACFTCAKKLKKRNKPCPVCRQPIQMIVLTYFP
Gli-Sufu block: antagonists of Gli-Sufu signaling | 340,000 compounds, 0.74% hits | AID 588413 | inhibition, % at 5 µM | Sufu-KO-LIGHT fibroblasts, Gli luciferase reporter luminescence;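 active means inhibition above about 55%, limit read from the data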
Rh123 counter: mitochondrial membrane potential, counter-screen | shares compounds with MPTP block | isolated mitochondria, Rhodamine 123 fluorescence | inhibition, % at 10 µM | 5,000 compounds, 78% hits | AID 624504; in the data active means inhibition above about 22%
MPTP swell DR: MPTP inhibition, dose response swelling confirmation; AID 651561; 780 compounds, 58% hits; IC50, µM; isolated mitochondria swelling, absorbance; shares compounds with MPTP block; in the data active means IC50 below about 20 µM
MPTP counter DR: counter-screen for mitochondrial permeability transition pore inhibitors, dose response; shares compounds with MPTP block; isolated mitochondria counterscreen, fluorescence read-out; IC50, µM; 780 compounds, 49% hits; in the data active means IC50 below about 80 µM
Each line names hits and unclear results; the compound was inactive in the other large screens (follow-up assays come after a bar, where shown).

O=C(NNc1nc(-c2ccccc2)cs1)c1ccccc1	none
Cc1ccc(NC(=S)NNC(=O)c2ccc(N3CCOCC3)c([N+](=O)[O-])c2)cc1Cl	GRIN3A LBD mod 19, MPTP block 88 | Rh123 counter 56
Cc1c(C)n2c(SCC(=O)Nc3cccc4ccccc34)nnc2[nH]c1=O	none
CCCc1nc2ccccc2n1C(CCSC)C(=O)NC(C)(C)C (stereo not drawn)	none (no result: GRIN3A LBD mod, CSC inhib, Beta apoptosis, Mdm2-MdmX inh, Gli-Sufu block)
S=C(NCc1ccc(Cl)cc1Cl)Nc1ccccc1	GRIN3A LBD mod 12.7, MPTP block 95.3 | Rh123 counter 95.3
O=C(COC(=O)/C=C/c1cccs1)Nc1nc(-c2ccccc2)cs1	none
CCOC(=O)Cc1nnc2c(Nc3ccccc3F)nc3nonc3n12	MPTP block 92 | Rh123 counter 125
COCCNC(=S)N1CCN(C/C=C/c2ccccc2)CC1	none
CCOc1ccc(NC(=O)CCC(=O)NNC(=O)c2cccc([N+](=O)[O-])c2)cc1	none
CCC(CC)C(=O)Nc1cccc(S(=O)(=O)c2cccc(NC(=O)C(CC)CC)c2)c1	MPTP block 58 | Rh123 counter 36
S=C(Nc1ccc(Oc2ccccc2)cc1)NC1CCCCCC1	GRIN3A LBD mod 11, CSC inhib 95, MPTP block 96 (no result: Mdm2-MdmX inh) | Rh123 counter 89
C[C@@H]1COc2cccc(N3CCC[C@H]3CO)c2S(=O)(=O)N1	none (no result: GRIN3A LBD mod, CSC inhib, Beta apoptosis, Mdm2-MdmX inh, Gli-Sufu block)
COc1ccccc1C(=O)C1CCCN(C(=O)Nc2ccccc2F)C1 (stereo not drawn)	none
Cc1nn(S(=O)(=O)c2ccc(Cl)cc2)c(C)c1Sc1ccc([N+](=O)[O-])cc1	MPTP block 61, Beta apoptosis 86 (no result: Mdm2-MdmX inh) | Rh123 counter 41
FC(F)Sc1ccc(NC(=S)NC2CCCC2)cc1	MPTP block 95 | Rh123 counter 94
CCc1ccc(NC(=O)Nc2ccon2)cc1	none
COc1ccc(CCNC(=O)Cc2ccc(OCc3ccccc3)c(OC)c2[N+](=O)[O-])cc1OCc1ccccc1	MPTP block 76 (no result: Beta apoptosis) | Rh123 counter 55
O=C(NNC(=S)Nc1ccc(Cl)cc1Cl)c1ccc(N2CCOCC2)c([N+](=O)[O-])c1	GRIN3A LBD mod 24, MPTP block 98 | Rh123 counter 63
Cc1nn(C)cc1/C=C/C(=O)c1cccs1	none
Cc1cccc(C(=O)NNC(=O)c2ccc(NS(=O)(=O)c3cccs3)cc2)c1C	none (no result: CSC inhib)
CC(C)c1ccc(C(=O)NCCCN2CCOCC2)cc1	none
COc1cccc(CNC(=O)c2cc3c(C)nc4ccccc4c3o2)c1	MPTP block 60 | Rh123 counter 34
COc1ccc(Nc2cc(C)nc(NCc3ccccc3)n2)cc1	MPTP block 57 | Rh123 counter 47
O=C(COc1ccc(F)cc1)NNC(=O)Cn1ccc(C(F)(F)F)n1	none
CCOC(=O)c1sc(NC(=O)Nc2ccccc2Cl)cc1C	GRIN3A LBD mod 28, CSC inhib 94, MPTP block 72 | Rh123 counter 60
COc1cccc(C(C)(O)c2nc(-c3ccc(N(C)C)cc3)cs2)c1 (stereo not drawn)	MPTP block 98.6 (no result: GRIN3A LBD mod, CSC inhib, Beta apoptosis, Mdm2-MdmX inh, Gli-Sufu block) | Rh123 counter 90.9
Cc1c(CN(C)C(=O)c2sc3cc(Cl)ccc3c2Cl)cnn1C	MPTP block 83.6 | Rh123 counter 80.4
CCc1cc2ccc(C)cc2nc1SCC(=O)Nc1cc(C)on1	none
CCC(=O)N(Cc1cc(=O)[nH]c2ccccc12)c1ccc(OC)cc1	none
Cc1sc2ncnc(N3CCN(S(=O)(=O)c4ccc(F)cc4)CC3)c2c1C	MPTP block 56 | Rh123 counter 66
CCOc1cc(C(=O)OCC(=O)Nc2ccc(SC(F)F)cc2)cc(OCC)c1OCC	MPTP block 50 | Rh123 counter 61
Cc1cccc(Nc2nc(N3CCN(C)CC3)nc(N)c2[N+](=O)[O-])c1	MPTP block 69 | Rh123 counter inactive | MPTP swell DR inactive | MPTP counter DR inactive
O=C(Nc1ccc(-c2nc3ccccc3o2)cc1)c1ccc(N2CCOCC2)c([N+](=O)[O-])c1	GRIN3A LBD mod 14, MPTP block 87, Beta apoptosis 99 (no result: Gli-Sufu block) | Rh123 counter 64
COc1ccc(Cl)c(-c2cc(C(=O)Nc3ccccc3)[nH]n2)c1	none (no result: GRIN3A LBD mod, CSC inhib, Beta apoptosis, Mdm2-MdmX inh, Gli-Sufu block)
COc1cccc(CNC(=O)CCNC(=O)c2ccco2)c1	none
c1ccc(-c2cc3nc(NCC4CC4)nc(NCC4CCCCC4)c3s2)cc1	MPTP block 74.6 (no result: GRIN3A LBD mod, CSC inhib, Beta apoptosis, Mdm2-MdmX inh, Gli-Sufu block) | Rh123 counter 97.3
O=C(CCC(=O)N1CCOCC1)c1ccc(F)cc1	none
CC(C)c1ccc(NC(=S)NC2CCCCCC2)cc1	MPTP block 74 | Rh123 counter 87
c1ccc(N/N=C(\Cc2ncc[nH]2)c2ccccc2)cc1	none
Cc1c(C)n(Cc2ccccc2)c2ncnc(Cl)c12	MPTP block 56 | Rh123 counter 65
CC(C)COC(=O)NCC12C=CC(O1)C1C(=O)N(c3ccc(Cl)cc3)C(=O)C12 (stereo not drawn)	MPTP block 85 | Rh123 counter inactive
COCCNc1nc(NCCOc2ccccc2Cl)c2sc(-c3ccccc3)cc2n1	none (no result: GRIN3A LBD mod, CSC inhib, Beta apoptosis, Mdm2-MdmX inh, Gli-Sufu block)
Cc1nc2cc(-c3ccsc3-n3c(C)ccc3C)[nH]n2c(=O)c1Cl	MPTP block 67 (no result: Beta apoptosis) | Rh123 counter 51
CCO[C@H]1OC(C(=O)NC2CC2)=C[C@@H](c2coc3ccccc3c2=O)[C@@H]1CCCO	none
O=C(CCS(=O)(=O)Cc1ccccc1)Nc1ncc([N+](=O)[O-])s1	none
Cc1cc(=O)oc2cc(OCC(=O)Nc3nnc(C(C)C)s3)ccc12	none
CC(C)COc1ccc(S(=O)(=O)NNC(=O)c2cc3ccccc3o2)cc1	MPTP block 60 | Rh123 counter 50
Cc1cc(Cl)ccc1NC(=S)NCc1ccccc1Cl	MPTP block 92.7 | Rh123 counter 84.3
O=[N+]([O-])c1cc(F)c2cccnc2c1O	none

Screening results from PubChem BioAssay.
